Assay [1] is described as follows: S16 Schwann cell viability assay (CellTiter-Glo assay) (AID 624031). Further: nearly all actives have a fitted effect of over 70% in size. An outline of the steps:
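Cells were seeded at 500-750 per well in phenol red-free DMEM with 10% FBS and left overnight. Compounds or DMSO were pinned in, incubation ran 24 h at 37 °C/5% CO2, then CellTiter-Glo reagent was added and luminescence measured.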

Assay [2] deals with 3D7. Nature of the assay: qHTS profiling for inhibitors of Plasmodium falciparum proliferation (AID 504749). Further: nearly all actives have a fitted effect of over 60% in size. The settings on record: P. falciparum in erythrocytes, SYBR Green DNA, 72 h; series mostly up to 28.7 µM. In a few lines: (§1)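 SYBR Green fluorescence of parasite DNA, read after lysis and overnight dark incubation, measured growth over 72 h in erythrocyte culture at 0.3% parasitemia and 2.5% hematocrit. Data normalised to DMSO and 0.29 uM artemisinin, with plate-drift correction.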
(In general: qHTS replaces the single test concentration by a dilution series.)

Assay [3] relates to 7G8. Described as above. As to conditions: P. falciparum in erythrocytes, SYBR Green DNA, 72 h; series mostly up to 28.7 µM. In a few lines: as §1
Assay [4] concerns ATS95. Described as above. The settings on record: P. falciparum in erythrocytes, SYBR Green DNA, 72 h; series mostly up to 28.7 µM. An outline of the steps:
as §1

The test system of assay [5] is CP191. Described as above. As to conditions: P. falciparum in erythrocytes, SYBR Green DNA, 72 h; series mostly up to 28.7 µM. An outline of the steps:
as §1

Assay [6] concerns CP215. The description is as above. The settings on record: P. falciparum in erythrocytes, SYBR Green DNA, 72 h; series mostly up to 28.7 µM. An outline of the steps:
as §1

Assay [7] has as its system CP247. The assay is described as above. The settings on record: P. falciparum in erythrocytes, SYBR Green DNA, 72 h; series mostly up to 28.7 µM. In a few lines:
as §1

For assay [8], the system named is CP260. Described as above. The settings on record: P. falciparum in erythrocytes, SYBR Green DNA, 72 h; series mostly up to 28.7 µM. An outline of the steps:
as §1

The test system of assay [9] is CP266. The assay is described as above. The settings on record: P. falciparum in erythrocytes, SYBR Green DNA, 72 h; series mostly up to 28.7 µM. In a few lines: as §1
Assay [10] has as its system CP291. The assay is described as above. The settings on record: P. falciparum in erythrocytes, SYBR Green DNA, 72 h; series mostly up to 28.7 µM. An outline of the steps:
as §1

For assay [11], the system named is CP335. Described as above. The settings on record: P. falciparum in erythrocytes, SYBR Green DNA, 72 h; series mostly up to 28.7 µM. In a few lines:
as §1

Assay [12] has as its system DIV17. Described as above. As to conditions: P. falciparum in erythrocytes, SYBR Green DNA, 72 h; series mostly up to 28.7 µM. An outline of the steps:
as §1

The subject of assay [13] is DIV30. The assay is described as above. The settings on record: P. falciparum in erythrocytes, SYBR Green DNA, 72 h; series mostly up to 28.7 µM. In a few lines:
as §1

The test system of assay [14] is P93_24. The assay is described as above. As to conditions: P. falciparum in erythrocytes, SYBR Green DNA, 72 h; series mostly up to 28.7 µM. An outline of the steps: as §1
The subject of assay [15] is P94_40. Described as above. As to conditions: P. falciparum in erythrocytes, SYBR Green DNA, 72 h; series mostly up to 28.7 µM. In a few lines: as §1
The subject of assay [16] is PAD. The description is as above. As to conditions: P. falciparum in erythrocytes, SYBR Green DNA, 72 h; series mostly up to 28.7 µM. An outline of the steps:
as §1

Assay [17] deals with PC26. The description is as above. The settings on record: P. falciparum in erythrocytes, SYBR Green DNA, 72 h; series mostly up to 28.7 µM. An outline of the steps:
as §1

For assay [18], the system named is SC27B. The description is as above. The settings on record: P. falciparum in erythrocytes, SYBR Green DNA, 72 h; series mostly up to 28.7 µM. An outline of the steps:
as §1

Assay [19] relates to TAB113. The description is as above. As to conditions: P. falciparum in erythrocytes, SYBR Green DNA, 72 h; series mostly up to 28.7 µM. In a few lines:
as §1

Assay [20] deals with TAB165. Described as above. As to conditions: P. falciparum in erythrocytes, SYBR Green DNA, 72 h; series mostly up to 28.7 µM. In a few lines: as §1

SMILES strings stand for the structures. Records with an inconclusive call do not appear. Calls of active or inactive are those of the source. The call rests on the fitted dose curve; in most records, active means well fitted curve in the direction sought with a large enough effect; inconclusive means small, poorly fitted or top-dose-only effect, or another doubt; inactive means no such curve, though single readings can be large; an effect the other way counts as inactive or inconclusive.
Potency means the concentration at half of the fitted maximal effect.

Turning to `CCCCC(=O)OCC(=O)[C@]1(O)Cc2c(O)c3c(c(O)c2[C@H](OC2CC(NC(=O)C(F)(F)F)C(O)C(C)O2)C1)C(=O)c1c(OC)cccc1C3=O` (some centres not stated), the Potency entry in assay [1] was “inactive”. The Potency in assay [2] was 1580 nM (active); in assay [3] it was 1260 nM (active); in assay [4] it was 2000 nM (active); in assay [5], 2510 nM (active); in [6], 4780 nM (active); in [7], 3160 nM (active). In addition, the Potency in assay [8] is 2000 nM (active); in assay [9] it was 1690 nM (active); in assay [10], 4260 nM (active); in [11] it was 1510 nM (active); in [12], 1510 nM (active); in [13], 1900 nM (active). Moreover, the Potency in assay [14] was 2000 nM (active); in assay [15], 2000 nM (active); in assay [16], 2240 nM (active); in [17], 1510 nM (active); in assay [18] it was 2510 nM (active); in assay [19], 2510 nM (active). Also, the Potency in assay [20] was 2240 nM (active).

As for `CO[C@H]1C[C@@H]2CC[C@@H](C)[C@@](O)(O2)C(=O)C(=O)N2CCCC[C@H]2C(=O)O[C@H]([C@H](C)C[C@@H]2CC[C@@H](O)[C@H](OC)C2)CC(=O)[C@H](C)/C=C(\C)[C@@H](O)[C@@H](OC)C(=O)[C@H](C)C[C@H](C)/C=C/C=C/C=C/1C`, the Potency in assay [2] was 2820 nM (active); in assay [3] it was 1000 nM (active); in assay [4], 3980 nM (active); in [5] it was 2240 nM (active); in assay [6], 1690 nM (active); in assay [7] it was 3550 nM (active). Further, the Potency in assay [8] was 4470 nM (active); in [10], 4260 nM (active); in [11], 1900 nM (active); in assay [12], 1690 nM (active); in [13], 1900 nM (active); in assay [14], 2000 nM (active). The Potency in assay [15] was 2240 nM (active); in [16] it was 1000 nM (active); in assay [17] it was 1510 nM (active); in assay [18], 2510 nM (active); in assay [19], 2510 nM (active); in assay [20] it was 1780 nM (active).

Regarding `CC[C@H](C)[C@H]1O[C@]2(CC[C@@H]1C)C[C@@H]1C[C@@H](C/C=C(\C)[C@H](O[C@@H]3C[C@H](OC)[C@H](O[C@@H]4C[C@H](OC)[C@@H](O)[C@H](C)O4)[C@H](C)O3)[C@@H](C)/C=C/C=C3\CO[C@@H]4[C@H](O)C(C)=C[C@@H](C(=O)O1)[C@]34O)O2`, the Potency is 12800 nM (active) in assay [1]; 1410 nM (active) in [2]; 2000 nM (active) in assay [3]; 1120 nM (active) in [4]; 794 nM (active) in [5]; 1350 nM (active) in assay [6]. The Potency in assay [7] was 1000 nM (active); in assay [8] it was 2240 nM (active); in assay [10], 1510 nM (active); in [11], 1350 nM (active); in [12] it was 2130 nM (active); in assay [14], 1260 nM (active). Also, the Potency in assay [15] is 1120 nM (active); in [16] it was 1410 nM (active); in [17], 1200 nM (active); in assay [18] it was 1000 nM (active); in assay [19], 891 nM (active); in assay [20], 794 nM (active).

Turning to `O=C(O)c1ccc(N[C@@H]2OC[C@@H](O)[C@@H](O)[C@@H]2O)cc1`, the Potency result in [1], in assay [2], in [3], in assay [4], in assay [5] and in assay [6] was “inactive” each time. Also, the Potency result in [7], in [8], in assay [10], in assay [11], in assay [12] and in assay [13] was “inactive” in each case. Further, the Potency result in assay [14], in assay [15], in [16], in assay [17], in assay [18] and in [19] was “inactive” each time. Also, the Potency entry in assay [20] is “inactive”.

On to `CO/N=C(/C(=O)N[C@@H]1C(=O)N2C(C(=O)O)=C(CSc3cnns3)CS[C@H]12)c1csc(N)n1`, for which the Potency entry in assay [2], in [3], in assay [4], in [5], in [6] and in [7] was “inactive” throughout. Also, the Potency entry in [8], in assay [10], in assay [11], in assay [12], in [13] and in assay [14] was “inactive” throughout. Moreover, the Potency result in assay [15], in assay [16], in assay [17], in assay [18], in assay [19] and in [20] was “inactive” in each case.

As to `CC1OC(OCC2OC(Oc3c(-c4ccc(OCCO)c(OCCO)c4)oc4cc(OCCO)cc(O)c4c3=O)C(O)C(O)C2O)[C@@H](O)C(O)C1O` (some centres not stated), the Potency entry in assay [1], in assay [2], in assay [3], in assay [4], in assay [5] and in assay [6] was “inactive” throughout. Besides, the Potency entry in [7], in [8], in assay [9], in [10], in assay [11] and in assay [12] was “inactive” each time. For the same compound, the Potency entry in assay [13], in assay [15], in [16], in assay [17], in assay [18] and in assay [19] was “inactive” in each case. Besides, the Potency result in [20] was “inactive”.

For the origin of these results see PubChem BioAssay (NCATS).
